# In the library only some 3.4% were active in any assay of this set; here they are far more common.
# Gli-Sufu antag – blocks Gli-Sufu signaling in a luciferase reporter; Sufu-KO-LIGHT fibroblasts, Gli luciferase reporter luminescence; inhibition, % at 5 µM; 340,000 compounds, 0.74% hits; AID 588413;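 active = inhibition above about 55%, limit read from the data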
# GalR3 antag – antagonists of human GalR3; O60755; HEK293 GalR3-CNG cAMP membrane potential fluorescence; galR3 body fused to GalR1 C-terminus; inhibition, % at 3 µM; 360,000 compounds, 0.44% hits;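 active = inhibition above the screen-wide average plus 3 SD, cut at about 13% in these data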;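 note: forskolin and galanin both at EC90 stimulate the cells; cAMP rise reported by CNG channel membrane potential dye signal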
# H9c2 protect – modulators protecting cardiomyocytes from myocardial damage | H9c2 cardiomyocytes, H2O2 injury protection, ATPLite, 2 h | protection from H2O2 cell death, % at 20 µM | 360,000 compounds, 0.63% hits;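 active = compounds giving at least 50% protection of heart cells from peroxide-induced death in the single-dose screen, raw or plate-pattern-corrected value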
# SMARCA2 act – activators of SMARCA2 function; AID 652017; 370,000 compounds, 1% hits; activation, % at 9.1 µM; MG213 cells, MMTV-luciferase reporter, dexamethasone, overnight; in the data active = activation above about 7.8%
# NR2F2 inh – blocks human COUP-TFII nuclear receptor. HEK293T NGFI-A luciferase reporter, luminescence. inhibition, % at 8.6 µM. 370,000 compounds, 0.7% hits. AID 686940;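 active = inhibition above a per-plate cutoff, mean inhibition of test wells between control levels plus 3 SD, cut at about 38% in these data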;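 note: cells cotransfected with COUP-TFII expression vector driving the NGFI-A reporter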
# Target sequence (P24468 whole entry, looked up): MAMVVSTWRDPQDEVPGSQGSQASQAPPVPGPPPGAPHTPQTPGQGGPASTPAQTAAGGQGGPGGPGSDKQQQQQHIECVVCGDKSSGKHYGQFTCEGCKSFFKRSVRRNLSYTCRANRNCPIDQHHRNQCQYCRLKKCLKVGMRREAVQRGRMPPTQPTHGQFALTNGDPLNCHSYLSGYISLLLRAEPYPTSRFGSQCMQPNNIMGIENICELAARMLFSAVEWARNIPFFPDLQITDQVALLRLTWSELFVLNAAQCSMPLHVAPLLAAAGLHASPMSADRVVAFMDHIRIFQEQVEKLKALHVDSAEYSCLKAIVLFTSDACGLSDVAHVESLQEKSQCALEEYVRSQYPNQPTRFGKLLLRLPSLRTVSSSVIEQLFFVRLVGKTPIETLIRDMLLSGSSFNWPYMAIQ
# GAA850 FXN act – frataxin GAA850 promoter activation; activation, % at 6 µM; HEK293 lucGAA850 FXN promoter luciferase reporter, 24 h; percent of 10 µM SAHA response; 360,000 compounds, 0.56% hits;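 active = activation above the average of all compounds screened plus 3 SD, cutoff fixed separately per campaign, cut at about 7.5% in these data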
# Gli antag conf – Gli-SUFU antagonism confirmation, single concentration; AID 602428; Sufu-KO-LIGHT cells, Gli luciferase reporter, luminescence; inhibition, % at 5 µM; 2,500 compounds, 40% hits; shares compounds with Gli-Sufu antag;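 active = mean inhibition at 5 µM reaching about 45%, limit read from the data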
# Gli cytotox – cytotoxicity counter-screen for Gli-SUFU antagonists; shares compounds with Gli-Sufu antag; Sufu-KO-LIGHT cells cytotoxicity, ATP luminescence; cytotoxicity, % at 5 µM; 2,500 compounds, 32% hits;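 active = mean cytotoxicity at 5 µM above about 25%, limit read from the data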;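 note: cells exposed to compound overnight for roughly 16 to 18 hours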
# Wnt3a counter – Wnt3a reporter inhibition counter-screen; 2,500 compounds, 20% hits; inhibition, % at 6.25 µM; shares compounds with Gli-Sufu antag; AID 651995; Wnt-LIGHT cells, Wnt3a-driven luciferase reporter, luminescence;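 active = mean inhibition above about 25%, limit read from the data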
# Hits are given with their value; i = inactive; nt = not tested or not shown.
SMILES,Gli-Sufu antag,GalR3 antag,H9c2 protect,SMARCA2 act,NR2F2 inh,GAA850 FXN act,Gli antag conf,Gli cytotox,Wnt3a counter
CC1(C)CC(=O)C/C(=N/NC(=O)CCCOc2ccc(Cl)cc2Cl)C1,99,i,i,i,i,i,i,i,i
CCCCCCCNC1=CC(=O)CC(c2ccccc2)C1 (centres undefined),59,i,i,i,i,i,52,i,i
CC(C)(CO)NCC(O)Cn1cc(C=O)c2ccccc21 (centres undefined),i,i,i,i,i,i,i,i,i
CCCCN(CCCC)C(=O)CN(C)S(=O)(=O)c1ccc2c(c1)n(C)c(=O)c(=O)n2C,i,i,i,i,i,i,nt,nt,nt
CCOC(=O)c1ccc(S(=O)(=O)N2CCN(Cc3cc4c(cc3O)OCO4)CC2)cc1,i,i,i,i,i,i,nt,nt,nt
Cc1nn(C2CCS(=O)(=O)C2)c(Cl)c1/C=C/C(=O)OCC(=O)c1c[nH]c2ccccc12 (centres undefined),i,i,i,i,i,i,nt,nt,nt
O=C(CCN1C(=O)c2ccccc2S1(=O)=O)Nc1ccc(Cl)cc1,i,i,i,i,i,i,nt,nt,nt
CCCc1nc(SCC(=O)Nc2nnc(CC)s2)c2c(=O)n(C)c(=O)n(C)c2n1,66,i,i,i,i,i,50,i,i
COc1ccc(-c2cn(-c3ccc(Cl)cc3)c3[n+]2CCCCC3)cc1,80,i,i,i,i,i,78,31,i
COc1ccc(/C=N/NC(=O)c2nc(-c3ccccc3)n(-c3ccccc3)n2)c(O)c1,63,i,61,i,i,i,62,34,56
Cc1cc(N2CCN(C)CC2)nc2ccc(NC(=O)CCC3CCCC3)cc12,i,i,i,i,i,i,nt,nt,nt
O=C(C1CCN(Cc2ccc(F)cc2)CC1)N(CCc1ccccc1)Cc1ccccc1,58,i,i,i,i,i,i,i,i
Cc1cc(S(=O)(=O)N2CCCC(C(=O)Nc3ccc(C(=O)O)cc3)C2)ccc1Cl (centres undefined),55,i,i,i,i,i,i,i,i
CCc1c(C)nc2cc(-c3ccc(OC)c(OC)c3)nn2c1NCC1CC1,74,i,i,i,i,i,74,27,35
CCC(CC)COC(=O)C1=C(C)NC(=O)NC1c1cccc([N+](=O)[O-])c1 (centres undefined),62,i,i,i,i,i,i,i,i
CC(=O)Nc1ccc(S(=O)(=O)N2C3CCCC2CC(NC(=O)C2CCCCC2)C3)cc1 (centres undefined),95,i,i,i,i,i,i,i,i
C/C(CC(=O)Nc1ccccn1)=N\NC(=O)C(=O)Nc1ccccc1C,56,i,i,i,i,i,i,i,i
O=S1(=O)c2ccc(N3CC[C@H](O)C3)cc2O[C@H]2CCN1C2,nt,nt,nt,i,i,nt,nt,nt,nt
CN(c1cccnc1)c1ccc(NC(=O)Cc2cn(Cc3ccccc3)c3ccccc23)cc1Br,nt,i,nt,i,i,nt,nt,nt,nt
COc1ccc(-n2c(CN3CCN(C)CC3)nc3ccc([N+](=O)[O-])cc3c2=O)c(OC)c1,i,i,i,i,i,i,nt,nt,nt
O=C(Nc1ccc2c(c1)OCO2)Nc1ccc2c(c1)OCO2,i,i,i,i,i,i,nt,nt,nt
CCOc1cc(/C=C2/NC(=O)N(Cc3ccccc3F)C2=O)ccc1O,74.3,i,i,i,i,i,70.5,i,45.4
CCCCCC(=O)OCc1ccc(C2=CC(=O)CC(C)(C)C2=O)cc1,nt,i,i,i,i,i,nt,nt,nt
Cc1ccc(C(=O)OCC(=O)c2cc(C)n(CC3CCCO3)c2C)cc1 (centres undefined),i,i,i,i,i,i,nt,nt,nt
COc1ccccc1CNCC(=O)Nc1ccc(N2CCOCC2)cc1,i,i,i,i,i,i,nt,nt,nt
CCS(=O)(=O)N1N=C(c2cccc(NS(C)(=O)=O)c2)CC1c1ccc(C)cc1 (centres undefined),i,i,i,i,i,i,nt,nt,nt

# Compound activity: PubChem BioAssay, several laboratories
